FMDV inh – blocks foot and mouth disease virus; AID 1159524; Potency, µM (series often up to 57.9 µM), actives largely listed as inhibitors; 410,000 tested, 1.2% active; FMDV antiviral cell-based qHTS; calls by dose curve; tested in HEK293T cells; note: read-out not given here; nearly all actives have a fitted effect of over 45% in size
Vaccinia mCherry – vaccinia inhibition (mCherry reporter) | Vaccinia virus mCherry reporter infection, fluorescence | Potency, µM (highest dose often 36.5 µM), actives largely listed as inhibitors | 310,000 tested, 0.63% active | AID 720579; calls by dose curve; tested in A549 cells; note: nearly all actives have a fitted effect of over 35% in size
HCMV inh – human cytomegalovirus inhibition; HFF cells, HCMV-luciferase reporter, 72 h; active compounds read low; activity change, negative = inhibition, % at 57.5 µM; 410,000 tested, 4.5% active; AID 1259415; in the data active = activity change below about -60%; inconclusive = no clear call, values can overlap the other calls; inactive = above about -39%
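Luciferase read-out from HCMV-luciferase-infected HFFs (MOI 1 PFU/cell) 72 h post infection at 37C; compounds added after 16 h cell attachment; activity normalized between buffer-only basal and Salinomycin (10uM) inhibitor controls.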
HCV inh – blocks hepatitis C virus. Huh7.5.1 HCVcc-Cre infection, luciferase reporter, 44 h. Potency, µM (doses to about 41.8 µM), actives largely listed as inhibitors. 340,000 tested, 3.4% active
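Infectious HCVcc-Cre (~0.5 moi) was added to cells just after compound, with cells seeded 4 h earlier at 1,000 per well. Luciferase activity after 44 h culture reported infection; substrate was incubated 15 min at room temperature before reading.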
VACV Venus inh – vaccinia inhibition (Venus reporter). Vaccinia virus Venus reporter expression, fluorescence. Potency, µM (series often up to 36.5 µM), hits mostly inhibitors. 330,000 tested, 0.46% active; calls by dose curve; tested in A549 cells; note: nearly all actives have a fitted effect of over 30% in size
FBPA Giardia inh – Giardia lamblia aldolase inhibition; purified Giardia FBPA; 290,000 tested, 0.71% active; A8B2U2; Potency, µM (doses to about 59.6 µM), actives largely listed as inhibitors; note: nearly all actives have a fitted effect of over 55% in size
Target sequence (A8B2U2 whole entry, looked up): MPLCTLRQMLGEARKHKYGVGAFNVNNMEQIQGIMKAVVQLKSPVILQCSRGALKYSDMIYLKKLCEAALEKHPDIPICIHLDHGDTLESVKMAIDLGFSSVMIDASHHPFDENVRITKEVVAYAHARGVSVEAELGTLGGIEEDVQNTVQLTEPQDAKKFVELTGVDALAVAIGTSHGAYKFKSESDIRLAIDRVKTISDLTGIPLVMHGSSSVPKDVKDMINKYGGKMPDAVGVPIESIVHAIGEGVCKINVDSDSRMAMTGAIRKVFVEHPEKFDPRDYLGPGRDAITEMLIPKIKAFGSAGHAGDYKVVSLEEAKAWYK
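Giardia FBPA (40 nM reagent) was preincubated 10 min at RT with compound (up to 57.5 uM final), then substrate plus GAPDH/TPI/NAD/arsenate coupling system with diaphorase/resazurin was added; resorufin fluorescence (525/598 nm) was read after 20 min.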
Each line names hits and unclear results; the compound was inactive in the other large screens. In the library only some 7.5% were active in any assay of this set; here they are far more common. Unless noted, calls come from the whole dose curve; as a rule, active = well fitted curve in the direction sought with a large enough effect; inconclusive = small, poorly fitted or top-dose-only effect, or another doubt; inactive = no such curve, though single readings can be large; an effect the other way counts as inactive or inconclusive.

Cc1cc(C)n2nc(C(=O)N3CCCC(Nc4ccc(F)c(F)c4)C3)cc2n1 (stereo not given)	HCMV inh inconclusive (no result: FBPA Giardia inh)
CC[N+]1(CC(=O)c2ccc(Cl)cc2)CCCCC1	none (no result: FMDV inh, HCMV inh, HCV inh, FBPA Giardia inh)
Cc1ccc(NC(=O)c2ccc([N+](=O)[O-])o2)cc1S(=O)(=O)N1CCOCC1	Vaccinia mCherry inconclusive, HCMV inh -95.2, HCV inh 10µM, VACV Venus inh inconclusive
Cc1cccc(Nc2ncccc2C(=O)O)c1C	none
O=C(NC(NC(=S)Nc1ccccc1Cl)C(Cl)(Cl)Cl)c1cccc(Cl)c1 (stereo not given)	Vaccinia mCherry 13µM, HCMV inh -99, HCV inh inconclusive, VACV Venus inh inconclusive
COc1cc2nc(NC(=O)c3ccc(S(=O)(=O)N4CCCC4)cc3)sc2cc1OC	HCMV inh -63 (no result: HCV inh, FBPA Giardia inh)
CC[n+]1cccc(Br)c1	none (no result: FMDV inh, HCMV inh, HCV inh, FBPA Giardia inh)
COc1ccc(-c2nc(C(N)=O)c3[nH]c(=O)n(-c4cccc(Cl)c4)c3n2)cc1OC	FMDV inh inconclusive, Vaccinia mCherry inconclusive, HCV inh inconclusive, VACV Venus inh inconclusive
CC(C)NC(=O)c1ccc2sc([C@@H]3O[C@H](CO)[C@H](O)[C@H](O)[C@H]3O)nc2c1	none (no result: HCV inh, FBPA Giardia inh)
COc1ccccc1C(=O)N1CCCC(c2nc(SCCN3CCOCC3)ncc2C)C1 (stereo not given)	none (no result: HCMV inh, HCV inh, FBPA Giardia inh)
O=C(NC1CCCCC1)C(=O)c1c[nH]c2ccccc12	none (no result: FBPA Giardia inh)
CCNC(=O)N[C@H]1CC[C@@]23CCCN2C(=O)CCC[C@H]3[C@H]1C	none (no result: FMDV inh, Vaccinia mCherry, HCV inh, VACV Venus inh, FBPA Giardia inh)
O=c1c2ccc(Cl)cc2nc(-c2cccc(C(F)(F)F)c2)n1O	FMDV inh inconclusive, Vaccinia mCherry inconclusive, HCMV inh -103, HCV inh inconclusive, VACV Venus inh inconclusive
Cc1cccc(-n2c(SCC(=O)N3CC(=O)Nc4ccccc43)nc3ccccc3c2=O)c1	HCMV inh -62
COc1cc2c(cc1OC)[C@@H]1C(=O)c3ccc4c(c3O[C@@H]1CO2)C[C@H](C(C)C)O4	FMDV inh inconclusive, HCMV inh -94, HCV inh 0.32µM
Cc1ccc(NC(=O)Nc2cc3c(cc2N2CCCCC2)n(C)c(=O)n3C)cc1Cl	FMDV inh inconclusive, Vaccinia mCherry inconclusive, HCMV inh -99, VACV Venus inh inconclusive (no result: HCV inh, FBPA Giardia inh)
N#CC(C#N)=c1ccc2c(c1)N1C3=C(CCCC3)CC3CCCCC31N=2 (stereo not given)	FMDV inh 40µM, HCMV inh -95 (no result: Vaccinia mCherry)
CCOc1ccc(NC(=O)/C=C\C(=O)N(c2ccc(C(C)C)cc2)C(C(=O)NCc2ccco2)c2ccc(F)cc2)cc1 (stereo not given)	HCMV inh -61, VACV Venus inh inconclusive (no result: HCV inh, FBPA Giardia inh)
COC(=O)[C@]1(Cc2ccccc2)N[C@H](CN(C)C(=O)Nc2ccc(C(F)(F)F)cc2)[C@@H]2C(=O)N(Cc3ccccc3)C(=O)[C@@H]21	Vaccinia mCherry inconclusive, HCV inh 12.6µM, VACV Venus inh 10µM (no result: FBPA Giardia inh)
Cc1ccc(NC(=O)N2CCc3cc(S(=O)(=O)N4CCC(C)CC4)ccc32)cc1F	VACV Venus inh inconclusive (no result: HCV inh, FBPA Giardia inh)
CCCc1nc2oc3c(NCC4CCCO4)ncnc3c2c2c1COC(C)(C)C2 (stereo not given)	HCV inh inconclusive (no result: Vaccinia mCherry, VACV Venus inh)
COc1cc(=O)n2c(c1C(=O)NC(C)c1ccco1)CCN(Cc1ccccc1Cl)CC2 (stereo not given)	none (no result: HCMV inh, HCV inh, FBPA Giardia inh)
O=C(CSc1nc(-c2ccco2)cc(C(F)(F)F)n1)NCCN1CCOCC1	none
CCc1ccc(-n2c(=O)c3c4c(sc3n(Cc3ccccc3C#N)c2=O)CCC4)cc1	none (no result: HCV inh, FBPA Giardia inh)
Cc1cc(=O)oc2cc(OCC(=O)OCC(=O)NC3CC3)ccc12	none
Cc1cc(=O)oc(C)c1C(=O)Nc1cccnc1Cl	none (no result: Vaccinia mCherry, VACV Venus inh)
CCc1ccc(-n2c(SC(CC)C(=O)N(CC)CC)nc3n[nH]c(C)c3c2=N)cc1 (stereo not given)	FMDV inh inconclusive, Vaccinia mCherry inconclusive, HCMV inh -84, VACV Venus inh inconclusive (no result: HCV inh, FBPA Giardia inh)
COc1ccc(-c2ocnc2C(=O)NCc2nn(-c3ccccc3)nc2C)cc1	HCMV inh inconclusive, HCV inh 2.51µM (no result: Vaccinia mCherry, VACV Venus inh)
